Laboratory results from the supplement of paper PMC10981050.
Values joined by “and” are separate entries in the source; they are usually repeats but may differ in a detail not shown here. Identical values can stand only once. Counter-ions that a name gives are not always drawn.

Tests used:
Assay in all cases: cell viability relative to vehicle control; higher = less cytotoxic
Conditions in all cases: 10 µM
[1] = system: K562
Outline: (§1)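 Four leukaemia lines, as CRISPR-edited mutant clones and isogenic wild-type clones, were tested against Selleck bioactive, kinase and epigenetic probe libraries after removal of identity-inconsistent compounds. Cells were exposed to a single 10 µM dose for 48 h, and CellTiter-Glo luminescence was then read. Viability was calculated relative to the on-plate vehicle control.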

[2] = system: MARIMO
Outline: as §1

[3] = system: MOLM14
Outline: as §1

[4] = system: OCI-AML2
Outline: as §1

In the case of `C=C[C@]1(C)C[C@@H](OC(=O)CSCCN(CC)CC)[C@]2(C)[C@H](C)CC[C@]3(CCC(=O)[C@H]32)[C@@H](C)[C@@H]1O` [Tiamulin], the cell viability ([1]; SRSF2 genotype: SRSF2 P95H/wt) is reported as 83.5% and 81.7%, the cell viability ([1]; SRSF2 genotype: SRSF2 wt/wt) is reported as 90.1% and the cell viability ([2]; SRSF2 genotype: SRSF2 P95H/wt) is reported as 75.6%. It also gave a cell viability ([2]; SRSF2 genotype: SRSF2 wt/wt) of 92.8%, a cell viability ([3]; SRSF2 genotype: SRSF2 P95H/wt) of 84% and a cell viability ([3]; SRSF2 genotype: SRSF2 wt/wt) of 87.9%. It also gave a cell viability ([4]; SRSF2 genotype: P95H/wt) of 86.1% and a cell viability ([4]; SRSF2 genotype: wt/wt) of 79.5%.

In the case of `CC(C)(C)c1nc(-c2ccc(NC(=O)Nc3cccc(C(F)(F)F)c3)c3ccccc23)c2c(N)nccn12` [kira6], the cell viability ([1]; SRSF2 genotype: SRSF2 P95H/wt) is reported as 10.9% and 7.91%, the cell viability ([1]; SRSF2 genotype: SRSF2 wt/wt) is reported as 12.4% and the cell viability ([2]; SRSF2 genotype: SRSF2 P95H/wt) is reported as 28.8%. For the same compound, the cell viability ([2]; SRSF2 genotype: SRSF2 wt/wt) was 28.4%, the cell viability ([3]; SRSF2 genotype: SRSF2 P95H/wt) was 1.58% and the cell viability ([3]; SRSF2 genotype: SRSF2 wt/wt) was 3.37%. For the same compound, the cell viability ([4]; SRSF2 genotype: P95H/wt) was 8.47% and the cell viability ([4]; SRSF2 genotype: wt/wt) was 16.5%.

With `OC[C@H]1O[C@@H](c2ccc(Cl)c(Cc3ccc(O[C@H]4CCOC4)cc3)c2)[C@H](O)[C@@H](O)[C@@H]1O` the cell viability ([1]; SRSF2 genotype: SRSF2 P95H/wt) was 89.6% and 87.1%, the cell viability ([1]; SRSF2 genotype: SRSF2 wt/wt) was 94.4% and the cell viability ([2]; SRSF2 genotype: SRSF2 P95H/wt) was 89.4%. The cell viability ([2]; SRSF2 genotype: SRSF2 wt/wt) was 102%, the cell viability ([3]; SRSF2 genotype: SRSF2 P95H/wt) was 94.3% and the cell viability ([3]; SRSF2 genotype: SRSF2 wt/wt) was 93.8%. It also gave a cell viability ([4]; SRSF2 genotype: P95H/wt) of 93.1% and a cell viability ([4]; SRSF2 genotype: wt/wt) of 105%.

`Nc1ccn([C@@H]2O[C@H](CO)[C@@H](O)[C@@H]2O)c(=O)n1` [Cytarabine hydrochloride] was tested, and the cell viability ([1]; SRSF2 genotype: SRSF2 P95H/wt) was 83.4% and 98.6%, the cell viability ([1]; SRSF2 genotype: SRSF2 wt/wt) was 94.9% and the cell viability ([2]; SRSF2 genotype: SRSF2 P95H/wt) was 28.6%. It also gave a cell viability ([2]; SRSF2 genotype: SRSF2 wt/wt) of 30.5%, a cell viability ([3]; SRSF2 genotype: SRSF2 P95H/wt) of 7.14% and a cell viability ([3]; SRSF2 genotype: SRSF2 wt/wt) of 1.49%. It also gave a cell viability ([4]; SRSF2 genotype: P95H/wt) of 6.92% and a cell viability ([4]; SRSF2 genotype: wt/wt) of 8.04%.
